Unmarked numbers belong to inactive results. A call without a number means that no potency is given here. Calls of active or inactive are those of the source. Calls follow the shape of the full dose curve.
Each molecule was assayed against Acetylcholinesterase (Homo sapiens) (UniProt P22303) (assay: Acetylcholinesterase (AChE) small molecule antagonists: enzyme-based qHTS assay with human liver microsomes (AID 1347399; also: nearly all actives have a fitted effect of over 60% in size)). Conditions: Potency: qHTS inhibition; outcome: qHTS inhibition; series mostly up to 115 µM.
Acetylcholinesterase (Homo sapiens), sequence (P22303 whole entry, looked up): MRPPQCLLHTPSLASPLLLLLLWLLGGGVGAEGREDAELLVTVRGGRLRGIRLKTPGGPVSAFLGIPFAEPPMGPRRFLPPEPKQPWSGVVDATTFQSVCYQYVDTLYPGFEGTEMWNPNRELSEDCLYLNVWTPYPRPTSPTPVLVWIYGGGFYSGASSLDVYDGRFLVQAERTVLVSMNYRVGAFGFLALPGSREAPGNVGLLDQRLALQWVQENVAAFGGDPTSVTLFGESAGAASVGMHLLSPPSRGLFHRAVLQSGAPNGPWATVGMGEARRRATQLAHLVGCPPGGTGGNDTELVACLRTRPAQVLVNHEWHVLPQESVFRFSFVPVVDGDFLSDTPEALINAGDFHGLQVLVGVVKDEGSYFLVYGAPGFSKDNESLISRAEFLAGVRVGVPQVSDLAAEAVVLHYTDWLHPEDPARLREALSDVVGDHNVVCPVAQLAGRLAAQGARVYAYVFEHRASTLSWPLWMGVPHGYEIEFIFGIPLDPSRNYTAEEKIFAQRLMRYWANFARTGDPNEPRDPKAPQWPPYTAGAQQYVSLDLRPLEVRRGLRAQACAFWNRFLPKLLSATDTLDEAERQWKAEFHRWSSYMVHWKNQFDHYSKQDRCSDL
Method in brief: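 Recombinant human AChE (50 mU/mL in the enzyme mix) and human liver microsomes (0.25 mg/mL final) were preincubated with compound and NADPH (0.25 mg/mL final) for 30 min at 37 C. Acetylthiocholine/DTNB was then added; thiocholine was read colorimetrically after 10 min at room temperature.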

SMILES | Potency | activity change, negative = inhibition
CCCNC(=O)NS(=O)(=O)c1ccc(Cl)cc1 | inactive | 
CC(C)=CCCC(C)CCO (stereo not given) | inactive | 
CNS(=O)(=O)Cc1ccc2[nH]cc(CCN(C)C)c2c1 | inactive | 
CC(=O)O[C@H](CC(=O)[O-])C[N+](C)(C)C | inactive | 
CCCOCCO | inactive | 
O=c1c2ccccc2oc2ccccc12 | inactive | 
CC(CN)CCCN (stereo not given) | inactive | 
COC(=O)c1ccccc1 | inactive | 
O=C(O)CCCCCCC(=O)O | inactive | 
CCCCCC=O | inactive | 
CC(CCC(=O)O)(c1ccc(O)cc1)c1ccc(O)cc1 | inactive | 
CN1CN(C)CN(C)C1 | inactive | 
CSCC[C@H](NC(=O)[C@H](Cc1c[nH]c2ccccc12)NC(=O)CCNC(=O)OC(C)(C)C)C(=O)N[C@@H](CC(=O)O)C(=O)N[C@@H](Cc1ccccc1)C(N)=O | inactive | 
O=c1[nH]c2ccccc2n1CCCN1CCN(C(c2ccccc2)c2ccccc2)CC1 | inactive | 
CN(C)c1ccc(Cc2ccc(N(C)C)cc2)cc1 | inactive | 
COc1c(Cl)c(Cl)c(Cl)c(Cl)c1Cl | inactive | 
CCCc1ncc(C(=O)O)s1 | inactive | 
CC1(C)CC(N=C=O)CC(C)(CN=C=O)C1 (stereo not given) | inactive | 
CCC(CO)(CO)CO | inactive | 
C/C=C/C=N/NC(=O)c1ccncc1 | inactive | 

SMILES | Potency | activity change, negative = inhibition
CC/C=C(\C)C=O | inactive | 
CC(C)OC(=O)C(C(=O)OC(C)C)=C1SC=CS1 | inactive | 
CC(O)COc1ccccc1 (stereo not given) | inactive | 
NCCCC[C@H](N[C@@H](CCc1ccccc1)C(=O)O)C(=O)N1CCC[C@H]1C(=O)O | inactive | 
CC1(O)CSC(C)(O)CS1 (stereo not given) | inactive | 
Cc1ccc(C(=O)O)cc1[N+](=O)[O-] | inactive | 
CCOCC(O)COc1ccc(NC(=O)CC[S+](C)C)cc1 (stereo not given) | inactive | 
O=[N+]([O-])c1ccccc1Nc1ccccc1 | inactive | 
CC(=O)Oc1ccccc1C(=O)O | inactive | 
COCCOC(=O)C1=C(C)NC(C)=C(C(=O)OC(C)C)C1c1cccc([N+](=O)[O-])c1 (stereo not given) | inactive | 
CN1CCN(CCCN2c3ccccc3Sc3ccc(Cl)cc32)CC1 | inactive | 
O=C(O)CC(C(=O)O)S(=O)(=O)O (stereo not given) | inactive | 
NC(=O)OCC(COC(N)=O)c1ccccc1 | inactive | 
CC/C(=C(\c1ccc(O)cc1)c1ccc(OCCN(C)C)cc1)c1ccccc1 | inactive | 
O=C(O)c1ccc[n+]([O-])c1 | inactive | 
C[C@]12CC[C@@H]3c4ccc(O)cc4CC[C@H]3[C@@H]1CC[C@@H]2O | inactive | 
Cc1cc(NC(=O)C2=C(O)c3ccccc3S(=O)(=O)N2C)no1 | inactive | 
O=C(O)c1[nH]n(-c2ccc(S(=O)(=O)O)cc2)c(=O)c1N=Nc1ccc(S(=O)(=O)O)cc1 | inactive | 
Cc1ccsc1C(=CCCN1CCC[C@@H](C(=O)O)C1)c1sccc1C | inactive | 
NC[C@H]1O[C@H](O[C@H]2[C@H](O)[C@@H](O[C@H]3O[C@H](CO)[C@@H](O)[C@H](N)[C@H]3O)[C@H](N)C[C@@H]2N)[C@H](N)[C@@H](O)[C@@H]1O |  | 3.75% [at 23.6 µM]

Reference: PubChem BioAssay (Tox21)
